Measured values taken from PubChem BioAssay (Tox21).
“And” between values parts separate entries of the source, which are not always exact repeats. Equal entries are not always repeated. Inconclusive results are not listed. A call without a number means that no potency is given here. Values without a mark were called inactive. The source made the active and inactive calls. Unless noted, calls follow the shape of the dose curve; as a rule, active = well fitted curve in the direction sought with a large enough effect in the repeat runs; inconclusive = weak or mixed curves; inactive = no such curve, though single readings can be large; an effect the other way counts as inactive or inconclusive.

Assay: qHTS assay for small molecule activators of the heat shock response signaling pathway - cell viability counter screen (AID 743209); also: nearly all actives have a fitted effect of over 50% in size
Conditions: HSE-bla HeLa viability, CellTiter-Glo luminescence, 5 h; series mostly up to 62.6 µM; activity change, negative = cytotoxicity: at the top concentration
Method in brief: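 Quantitative HTS format, Tox21 10K library. HeLa cells carrying an HSE-driven beta-lactamase reporter were treated 5 h at 37 C, then assessed for viability by CellTiter-Glo luminescence.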

| Compound | Potency | activity change, negative = cytotoxicity |
| --- | --- | --- |
| CCN(CC)CCNC(=O)c1ccc(N)cc1 | inactive |  |
| CN1Cc2c(N)cccc2C(c2ccccc2)C1 (centres undefined) | inactive |  |
| OCCOCCOCCOCCOCCO | inactive |  |
| NCCNCCNCCN | inactive |  |
| COc1c2ccoc2cc2oc(=O)ccc12 | inactive |  |
| CO[Si](CCCNCCN)(OC)OC | inactive |  |
| CCCOCC(C)O (centres undefined) | inactive |  |
| COc1ccc2cc3[n+](cc2c1OC)CCc1cc2c(cc1-3)OCO2 | inactive |  |
| OC1CCCCC1 | inactive |  |
| Nc1nc(N)c2nc(-c3ccccc3)c(N)nc2n1 | inactive |  |
| CC(O)CNCC(C)O (centres undefined) | inactive |  |
| O=C(O)Cc1c[nH]c2ccccc12 | inactive |  |
| CCCCCC(C)=O | inactive |  |
| CCOC(=O)CC(=O)OCC | inactive |  |
| CCCCCCCCCCCCCC(=O)O |  | -0.0993% |
| C=C(C)CC(C)(C)C | inactive |  |
| CCCN(CCC)C(=O)SCC | inactive |  |
| NC1CCCCC1N (centres undefined) | inactive |  |
| CN=C(NC#N)NCCSCc1nc[nH]c1C | inactive |  |
| COCN(COC)c1nc(N(COC)COC)nc(N(COC)COC)n1 |  | -4.68% [at 81.1 µM] |
| CCCCC(CC)COC(=O)c1ccc(C(=O)OCC(CC)CCCC)cc1 (centres undefined) | inactive |  |
| OC[C@H]1O[C@@H](Oc2ccc(O)cc2)[C@H](O)[C@@H](O)[C@@H]1O | inactive |  |
| COC(=O)/C=C\C(=O)OC | inactive |  |
| CC(C)c1ccc(C(C)C)cc1 | inactive |  |
| CCc1cccc(CC)c1N | inactive |  |
| Clc1cccc(Cl)c1NC1=NCCN1 | inactive |  |

Assay: qHTS assay for small molecule activators of the heat shock response signaling pathway (AID 743210; active = well fitted activation curve with a large enough effect in the signal ratio in the repeat runs, with a control signal flat, not every such curve was filed as active; the % refers to the signal ratio; also: potency is read from the fitted curve at half-maximal effect;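 as to activation: HeLa cells with beta-lactamase reporter driven by heat shock elements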)
Conditions: HeLa HSE-bla reporter, beta-lactamase ratio, 5 h; series mostly up to 62.6 µM; activation: at the top concentration
Method in brief: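 In HSE-bla HeLa cells, 5 h compound incubation (37 C) precedes addition of LiveBLAzer B/G substrate; after 2.5 h at room temperature, fluorescence intensity indicates reporter induction.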

| Compound | Potency | activation |
| --- | --- | --- |
| CCN(CC)CCNC(=O)c1ccc(N)cc1 | inactive |  |
| CN1Cc2c(N)cccc2C(c2ccccc2)C1 (centres undefined) | inactive |  |
| CC(=O)OC/C=C(\C)CCC=C(C)C | inactive |  |
| OCCOCCOCCOCCOCCO | inactive |  |
| COc1c2ccoc2cc2oc(=O)ccc12 | inactive |  |
| CO[Si](CCCNCCN)(OC)OC | inactive |  |
| CCCOCC(C)O (centres undefined) | inactive |  |
| O=Cc1ccc(CO)o1 | inactive |  |
| COc1ccc2cc3[n+](cc2c1OC)CCc1cc2c(cc1-3)OCO2 | inactive |  |
| OC1CCCCC1 | inactive |  |
| Nc1nc(N)c2nc(-c3ccccc3)c(N)nc2n1 | 37.1 µM (active) and 29.7 µM (active) and 26.6 µM (active) |  |
| CC(O)CNCC(C)O (centres undefined) | inactive |  |
| O=C(O)Cc1c[nH]c2ccccc12 | inactive |  |
| O=[N+]([O-])c1cc(C(F)(F)F)ccc1Cl | inactive |  |
| CC/C(C)=N/O | inactive |  |
| CC(C)=CCC/C(C)=C/C=O | inactive |  |
| CCCCCC(C)=O |  | -0.988% [at 81.1 µM] |
| CCOC(=O)CC(=O)OCC | inactive |  |

| Compound | Potency | activation |
| --- | --- | --- |
| C=C(C)CC(C)(C)C | inactive |  |
| CCCN(CCC)C(=O)SCC | inactive |  |
| NC1CCCCC1N (centres undefined) | inactive |  |
| O=[N+]([O-])c1ccccc1C(F)(F)F | inactive |  |
| O=C(O)C1=NN(c2ccc(S(=O)(=O)O)cc2)C(=O)C1 | inactive |  |
| Cc1cc(C)c(O)c(C)c1 | inactive |  |
| O=c1n(CCCN2CCN(c3cccc(Cl)c3)CC2)nc2ccccn12 | inactive |  |
| CN=C(NC#N)NCCSCc1nc[nH]c1C | inactive |  |
| COCN(COC)c1nc(N(COC)COC)nc(N(COC)COC)n1 | inactive |  |
| CCCCC(CC)COC(=O)c1ccc(C(=O)OCC(CC)CCCC)cc1 (centres undefined) | inactive |  |
| OC[C@H]1O[C@@H](Oc2ccc(O)cc2)[C@H](O)[C@@H](O)[C@@H]1O | inactive |  |
| COC(=O)/C=C\C(=O)OC | inactive |  |
| CC(C)c1ccc(C(C)C)cc1 | inactive |  |
| CC(CN1c2ccccc2Sc2ccccc21)N(C)C (centres undefined) | inactive |  |
| CCc1cccc(CC)c1N | inactive |  |
| Brc1ccc(Oc2ccc(Br)cc2)cc1 |  | -0.654% |
| Clc1cccc(Cl)c1NC1=NCCN1 | inactive |  |

Assay: qHTS assay to identify small molecule agonists of the peroxisome proliferator-activated receptor delta (PPARd) signaling pathway - cell viability counter screen (AID 743211); also: nearly all actives have a fitted effect of over 55% in size; also: potency is read from the fitted curve at half-maximal effect
Conditions: PPARd-bla HEK293H viability, CellTiter-Glo luminescence, 17 h; series mostly up to 62.6 µM; activity change, negative = cytotoxicity: at the top concentration
Method in brief: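 In the same wells used for beta-lactamase reporter measurement, cytotoxicity is scored by CellTiter-Glo. HEK293H PPARd-bla cells receive compound for 17 h at 37C following a 5 h settling period.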

| Compound | Potency | activity change, negative = cytotoxicity |
| --- | --- | --- |
| CCN(CC)CCNC(=O)c1ccc(N)cc1 | inactive |  |
| CN1Cc2c(N)cccc2C(c2ccccc2)C1 (centres undefined) |  | -10.5% |
| CC(=O)OC/C=C(\C)CCC=C(C)C | inactive |  |
| OCCOCCOCCOCCOCCO |  | -0.196% [at 81.1 µM] |
| NCCNCCNCCN | inactive |  |
| COc1c2ccoc2cc2oc(=O)ccc12 | inactive |  |
| CO[Si](CCCNCCN)(OC)OC | inactive |  |
| CCCOCC(C)O (centres undefined) | inactive |  |
| O=Cc1ccc(CO)o1 | inactive |  |
| COc1ccc2cc3[n+](cc2c1OC)CCc1cc2c(cc1-3)OCO2 |  | -15.7% |
| OC1CCCCC1 | inactive |  |
| Nc1nc(N)c2nc(-c3ccccc3)c(N)nc2n1 |  | -19.8% |
| CC(O)CNCC(C)O (centres undefined) | inactive |  |
| O=C(O)Cc1c[nH]c2ccccc12 | inactive |  |
| O=[N+]([O-])c1cc(C(F)(F)F)ccc1Cl | inactive |  |
| CC/C(C)=N/O |  | 1.93% |
| CC(C)=CCC/C(C)=C/C=O | inactive |  |
| CCCCCC(C)=O | inactive |  |
| CCOC(=O)CC(=O)OCC | inactive |  |

| Compound | Potency | activity change, negative = cytotoxicity |
| --- | --- | --- |
| CCCCCCCCCCCCCC(=O)O | inactive |  |
| C=C(C)CC(C)(C)C | inactive |  |
| CCCN(CCC)C(=O)SCC | inactive |  |
| NC1CCCCC1N (centres undefined) | inactive |  |
| O=[N+]([O-])c1ccccc1C(F)(F)F | inactive |  |
| O=C(O)C1=NN(c2ccc(S(=O)(=O)O)cc2)C(=O)C1 | inactive |  |
| Cc1cc(C)c(O)c(C)c1 | inactive |  |
| O=c1n(CCCN2CCN(c3cccc(Cl)c3)CC2)nc2ccccn12 |  | -6.4% |
| CN=C(NC#N)NCCSCc1nc[nH]c1C | inactive |  |
| COCN(COC)c1nc(N(COC)COC)nc(N(COC)COC)n1 |  | 5.95% [at 81.1 µM] |
| CCCCC(CC)COC(=O)c1ccc(C(=O)OCC(CC)CCCC)cc1 (centres undefined) | inactive |  |
| OC[C@H]1O[C@@H](Oc2ccc(O)cc2)[C@H](O)[C@@H](O)[C@@H]1O | inactive |  |
| COC(=O)/C=C\C(=O)OC | inactive |  |
| CC(C)c1ccc(C(C)C)cc1 | inactive |  |
| O=C(NCC1CCCCN1)c1cc(OCC(F)(F)F)ccc1OCC(F)(F)F (centres undefined) | inactive |  |
| CC(CN1c2ccccc2Sc2ccccc21)N(C)C (centres undefined) | 49.5 µM (active) and 21.9 µM (active) |  |
| CCc1cccc(CC)c1N | inactive |  |
| Brc1ccc(Oc2ccc(Br)cc2)cc1 | inactive |  |
| Clc1cccc(Cl)c1NC1=NCCN1 |  | 7.15% |
